The target in assay [1] is Glucocorticoid receptor (Homo sapiens) (UniProt P04150). As to the kind of experiment: qHTS assay for small molecule antagonists of glucocorticoid receptor signaling (AID 588533; active means well fitted inhibition curve with a large enough effect in the signal ratio, with a control signal flat, not every such curve was filed as active; the % refers to the signal ratio;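 further: cells stimulated with 2 nM dexamethasone as agonist; on the % scale 0 is the no-effect control and ±100 the full control effect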). Put shortly:
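Antagonist-mode qHTS: compound titrations added to GRE-bla HeLa cells, then dexamethasone 2 nM final; 18 h, 37 C. CCF4 FRET fluorescence normalized to dexamethasone and DMSO; IC50 from Hill fit.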

Assay [2] in a line: qHTS assay for small molecule antagonists of peroxisome proliferator-activated receptor delta signaling (AID 588535).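 Further: cells co-treated with a PPAR-delta agonist as stimulator during compound exposure.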 The note with it: HEK293T PPARd-UAS-bla, beta-lactamase FRET ratio, 18 h; 460 nm channel. Put shortly: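 Titrations were run on PPAR-delta-UAS-bla HEK293T cells in charcoal/dextran-stripped serum, incubated 18 h at 37 C. CCF4 fluorescence (460/530 nm) after 2 h RT; Hill equation yields IC50 and maximal response.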

Assay [3] addresses Peroxisome proliferator-activated receptor gamma (Homo sapiens) (UniProt P37231). As to the kind of experiment: qHTS assay for small molecule agonists of peroxisome proliferator-activated receptor gamma signaling (AID 588536; active means well fitted curve in the direction sought with a large enough effect in the signal ratio, with a control signal flat, not every such curve was filed as active; the % refers to the signal ratio;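 further: 0% = DMSO basal wells and 100% = rosiglitazone at 2 µM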). An outline of the steps: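 Cells were plated and held 6–6.5 h at 37 C, then compounds were added as a titration series. After a further 16 h, CCF4 dye was loaded for 2 h at room temperature and emission at 460/530 nm recorded.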

For assay [4] the target is unchanged. As to the kind of experiment: qHTS assay for small molecule antagonists of peroxisome proliferator-activated receptor gamma signaling (AID 588537; active means well fitted inhibition curve with a large enough effect in the signal ratio, with a control signal flat, not every such curve was filed as active; the % refers to the signal ratio; further: potency means the concentration at half of the fitted maximal effect). An outline of the steps:
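Antagonist-mode β-lactamase reporter screen run as a titration series. HEK293 PPARγ-UAS-bla cells are stimulated with rosiglitazone (50 nM final) for 16 h, then CCF4 is read at 460/530 nm. Data are scaled between DMSO and rosiglitazone and fitted to the Hill equation.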

For assay [5], the target named is Vitamin D3 receptor (Homo sapiens) (UniProt P11473). In words: qHTS assay for small molecule agonists of vitamin D receptor signaling (AID 588543; calls by dose curve;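 further: 0% = DMSO basal and 100% = reference agonist control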). An outline of the steps: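 qHTS in agonist mode: compound titrations stimulate a VDR-driven β-lactamase reporter in HEK293T cells over 16 h at 37 °C. Response normalized to 50 nM 1α,25-dihydroxyvitamin D3 = 100%, DMSO = 0%; Hill fitting gives EC50 and maximal response.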
Vitamin D3 receptor (Homo sapiens), sequence (P11473 whole entry, looked up): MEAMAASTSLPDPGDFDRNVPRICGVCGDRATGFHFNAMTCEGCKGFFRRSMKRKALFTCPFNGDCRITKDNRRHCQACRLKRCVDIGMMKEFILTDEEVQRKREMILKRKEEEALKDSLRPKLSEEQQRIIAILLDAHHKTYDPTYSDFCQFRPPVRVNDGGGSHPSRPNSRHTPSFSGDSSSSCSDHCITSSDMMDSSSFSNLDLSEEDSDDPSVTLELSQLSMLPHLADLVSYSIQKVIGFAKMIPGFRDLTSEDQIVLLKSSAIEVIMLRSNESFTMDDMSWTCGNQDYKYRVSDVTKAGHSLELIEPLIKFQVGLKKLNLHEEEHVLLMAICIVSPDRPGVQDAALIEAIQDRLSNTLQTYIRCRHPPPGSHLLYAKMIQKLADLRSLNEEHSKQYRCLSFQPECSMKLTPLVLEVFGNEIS

The nature of assay [6]: qHTS assay for small molecule agonists of retinoid X receptor alpha signaling (AID 588544). As to conditions: HEK293T RXRa-UAS-bla, beta-lactamase reporter, 18 h; 530 nm emission.
Assay [7] has as its target Thyroid hormone receptor beta (Homo sapiens) (UniProt P10828). In words: qHTS assay for small molecule agonists of thyroid hormone receptor beta signaling (AID 588545; calls by dose curve). Put shortly: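 Agonist-mode beta-lactamase reporter assay, HEK 293 cells, 2% charcoal/dextran FBS; cells plated 4 hrs, compound 18 hrs at 37 C, CCF4 2 hrs RT. Normalized to 10 nM T3 (100%) and DMSO (0%); Hill fit gives EC50, efficacy.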

A short description of assay [8]: qHTS assay for small molecule antagonists of retinoid X receptor alpha signaling (AID 588546; active means well fitted inhibition curve with a large enough effect in the signal ratio, with a control signal flat, not every such curve was filed as active; the % refers to the signal ratio; further: potency means the concentration at half of the fitted maximal effect;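 on max response: cells stimulated with 9-cis-retinoic acid as agonist; on the % scale 0 is the no-effect control and ±100 the full control effect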). The note with it: HEK293T RXRa-UAS-bla, beta-lactamase ratio, antagonist mode; measured here: W530 green channel, cytotoxicity proxy. An outline of the steps: (§1)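 Beta-lactamase reporter inhibition, read as CCF4 fluorescence ratio (ex 405, em 460/530 nm) after 2 h at RT. HEK293T UAS-bla cells, 2500/well, were stimulated with 9-cis-RA at 500 or 100 nM final alongside test compound for 18 h at 37 C.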

The target in assay [9] is Retinoic acid receptor RXR-alpha (Homo sapiens) (UniProt P19793). The description is as above. As to conditions: HEK293T RXRa-UAS-bla, beta-lactamase ratio, antagonist mode. Put shortly:
as §1

Assay [10] in a line: qHTS assay for small molecule activators of the p53 signaling pathway (AID 651743; active means well fitted activation curve with a large enough effect in the signal ratio, not every such curve was filed as active; the % refers to the signal ratio; further: potency means the concentration at half of the fitted maximal effect; on activation: series mostly up to about 92 µM; % of control where 0% means no effect). The note with it: HCT-116 p53RE-bla, beta-lactamase FRET ratio, 16 h; activation: stronger effect = higher value. An outline of the steps:
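After 16 hours compound treatment at 37 C, HCT-116 cells stably expressing p53RE-driven beta-lactamase were loaded with LiveBLAzer B/G FRET substrate for 2 hours at room temperature. Fluorescence intensity served as the p53 activation read-out.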

A short description of assay [11]: qHTS assay for small molecule activators of the nuclear factor-kappa B (NF-kB) signaling pathway (AID 651749; active means well fitted activation curve with a large enough effect in the signal ratio; the % refers to the signal ratio; further: series mostly up to about 77 µM; % of control where 0% means no effect). As to conditions: NF-kB-bla ME-180 cells, beta-lactamase FRET ratio, 16 h; activation: stronger effect = higher value. Put shortly: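 Activation measured after 16 hr compound treatment at 37C, 5% CO2, of 2,000 ME-180 cells/well stably expressing an NF-kB response element–driven beta-lactamase reporter, via FRET-disruption fluorescence.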

Assay [12] can be described thus: qHTS assay for environmental chemicals that activate the Aryl hydrocarbon Receptor (AhR) signaling pathway (AID 651777). Further: % of control where 0% means no effect; nearly all actives have a fitted effect of over 15% in size. The note with it: 1A2-DRE human hepatoma cells, luciferase, 24 h; activation: stronger effect = higher value. Put shortly:
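Induction of CYP1A2 transcription through AhR is detected by luciferase in 1A2-DRE hepatoma cells. Compounds or DMSO act for 24 hr at 37 C before a 30 min One-Glo step at room temperature.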

Assay [13] concerns the target Peroxisome proliferator-activated receptor alpha (Homo sapiens) (UniProt Q07869). As to the kind of experiment: qHTS assay for small molecule agonists of the peroxisome proliferator-activated receptor alpha (PPARalpha) signaling pathway (AID 651778). Further: % of control where 0% means no effect. The note with it: PathHunter PPARalpha complementation, chemiluminescence, 6 h; max response: stronger effect = higher value. Put shortly: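 Chemiluminescence from complemented enzyme reported PPARalpha activation in cells after 6 hr of compound treatment at 37 C. The detection reagent was incubated for 60 min at room temperature, and compounds were scored as agonists.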

Assay [14] is described as follows: qHTS assay for small molecule agonists of the antioxidant response element (ARE) signaling pathway measured by Nrf2-dependant transcriptional activity - cell viability counter screen (AID 720653; active means well fitted curve in the direction sought with a large enough effect in the repeat runs; an effect the other way counts as inactive or inconclusive; further: on the % scale 0 is the no-effect control and ±100 the full control effect). As to conditions: ARE-bla HepG2 viability, CellTiter-Glo ATP luminescence, 16 h; max response: stronger effect = lower value. An outline of the steps: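 Cytotoxicity counter screen: intracellular ATP quantified by CellTiter-Glo luminescence in the same ARE-bla HepG2 plates, after 16 h compound exposure and a 2 h beta-lactamase substrate step.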

Assay [15] is described as follows: qHTS assay for cell viability of HEK293 cells (AID 743288). Further: on the % scale 0 is the no-effect control and ±100 the full control effect; nearly all actives have a fitted effect of over 50% in size. The note with it: ATP luminescence (CellTiter-Glo), 18 h; max response: stronger effect = lower value. Put shortly: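 Quantitative high-throughput screen: compounds were pinned onto parental HEK293 cells (2,000 per well) after a minimum 5 h settling at 37 C, incubated 18 h at 37 C, and intracellular ATP measured by luciferase luminescence.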

Assay [16] is described as follows: qHTS assay for cell viability of the p53RE-bla HCT-116 cell line (AID 743292). Further: nearly all actives have a fitted effect of over 55% in size. Further: potency means the concentration at half of the fitted maximal effect. An outline of the steps:
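In this qHTS counter-screen, metabolically competent p53RE-bla HCT-116 cells were counted via their ATP content. Compounds were applied for 16 h at 37 C and luciferase-coupled luminescence was measured.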

For assay [17], the target named is Nuclear receptor subfamily 1 group I member 2 (Rattus norvegicus) (UniProt Q9R1A7). In words: qHTS assay for small molecule activators of the rat pregnane X receptor (rPXR) signaling pathway (AID 651751; call rule not given here; further: 0% is about no effect). The note with it: rPXR reporter cells, luciferase (One-Glo), 24 h.
Nuclear receptor subfamily 1 group I member 2 (Rattus norvegicus), sequence (Q9R1A7 whole entry, looked up): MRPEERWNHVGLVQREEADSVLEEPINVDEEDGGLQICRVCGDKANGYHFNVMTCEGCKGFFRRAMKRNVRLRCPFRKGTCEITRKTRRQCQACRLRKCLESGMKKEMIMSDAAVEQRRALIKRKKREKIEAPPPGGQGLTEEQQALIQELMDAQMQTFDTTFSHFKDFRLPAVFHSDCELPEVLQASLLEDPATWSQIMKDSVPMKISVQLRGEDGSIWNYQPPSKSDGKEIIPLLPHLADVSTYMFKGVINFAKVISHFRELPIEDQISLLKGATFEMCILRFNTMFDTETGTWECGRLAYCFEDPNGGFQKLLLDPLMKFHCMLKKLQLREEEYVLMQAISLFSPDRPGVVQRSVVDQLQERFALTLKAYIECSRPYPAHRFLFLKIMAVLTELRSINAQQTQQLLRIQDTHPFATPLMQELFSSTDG
Assay [18] can be described thus: qHTS assay for small molecule activators of the human pregnane X receptor (PXR) signaling pathway (AID 720659; call rule not given here; further: 0% is about no effect).
Assay [19] deals with Glucocorticoid receptor (Homo sapiens) (UniProt P04150). As to the kind of experiment: qHTS assay for small molecule agonists of glucocorticoid receptor signaling (AID 588532; active means well fitted curve in the direction sought with a large enough effect in the signal ratio, with a control signal flat; the % refers to the signal ratio;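 further: 100% = dexamethasone at 0.1 µM and 0% = DMSO only wells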). The note with it: HeLa MMTV-bla, beta-lactamase ratio, agonist, 18 h; stronger effect = higher value; percent of dexamethasone control, DMSO zero. Put shortly:
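Quantitative HTS using CellSensor MMTV-bla HeLa cells in charcoal/dextran-treated serum; compounds tested up to 92 uM. After 18 h at 37 C, CCF4 dye reported reporter induction.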

Assay [20] in a line: qHTS assay for small molecule agonists of the antioxidant response element (ARE) signaling pathway measured by Nrf2-dependant transcriptional activity (AID 720636; active means well fitted curve in the direction sought with a large enough effect in the repeat runs; an effect the other way counts as inactive or inconclusive;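 further: HepG2 cells with an ARE-driven luciferase reporter; % of control where 0% means no effect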). An outline of the steps: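 We exposed ARE-luc HepG2 cells, seeded in assay medium with 1% dialyzed FBS and allowed 6 hr to adhere, to test compounds overnight (16 hr, 37 C) before measuring luciferase with ONE-Glo.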

Records with an inconclusive call do not appear. The source made the active and inactive calls. Unless noted, the call rests on the fitted dose curve; in most records, active means well fitted curve in the direction sought with a large enough effect; inconclusive means small, poorly fitted or top-dose-only effect, or another doubt; inactive means no such curve, though single readings can be large; an effect the other way counts as inactive or inconclusive.

Thyroid hormone receptor beta (Homo sapiens), sequence (P10828 whole entry, looked up): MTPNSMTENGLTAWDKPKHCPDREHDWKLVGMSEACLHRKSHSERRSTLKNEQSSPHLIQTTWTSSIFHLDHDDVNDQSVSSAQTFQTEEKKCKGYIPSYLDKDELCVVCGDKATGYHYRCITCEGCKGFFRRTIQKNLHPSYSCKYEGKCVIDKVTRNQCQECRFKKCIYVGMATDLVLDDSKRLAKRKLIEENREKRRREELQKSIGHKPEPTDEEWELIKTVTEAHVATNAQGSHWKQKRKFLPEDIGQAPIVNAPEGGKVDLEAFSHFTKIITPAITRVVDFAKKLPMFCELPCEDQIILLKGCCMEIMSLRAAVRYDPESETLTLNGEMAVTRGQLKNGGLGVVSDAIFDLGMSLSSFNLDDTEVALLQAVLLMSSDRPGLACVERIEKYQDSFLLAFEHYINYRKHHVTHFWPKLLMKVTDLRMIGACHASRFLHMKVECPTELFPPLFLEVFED
Retinoic acid receptor RXR-alpha (Homo sapiens), sequence (P19793 whole entry, looked up): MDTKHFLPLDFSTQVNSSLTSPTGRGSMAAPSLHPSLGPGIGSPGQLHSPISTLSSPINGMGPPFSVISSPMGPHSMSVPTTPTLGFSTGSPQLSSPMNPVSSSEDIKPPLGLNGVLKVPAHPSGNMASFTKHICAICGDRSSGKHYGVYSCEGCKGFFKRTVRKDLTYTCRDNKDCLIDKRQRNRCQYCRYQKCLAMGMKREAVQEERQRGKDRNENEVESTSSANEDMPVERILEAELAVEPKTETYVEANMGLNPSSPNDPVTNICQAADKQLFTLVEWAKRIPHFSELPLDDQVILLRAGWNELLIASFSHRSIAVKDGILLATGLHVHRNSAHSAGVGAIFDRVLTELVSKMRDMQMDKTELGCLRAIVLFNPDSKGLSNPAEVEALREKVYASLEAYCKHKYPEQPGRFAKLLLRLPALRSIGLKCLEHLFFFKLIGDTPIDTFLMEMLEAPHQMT
Peroxisome proliferator-activated receptor alpha (Homo sapiens), sequence (Q07869 whole entry, looked up): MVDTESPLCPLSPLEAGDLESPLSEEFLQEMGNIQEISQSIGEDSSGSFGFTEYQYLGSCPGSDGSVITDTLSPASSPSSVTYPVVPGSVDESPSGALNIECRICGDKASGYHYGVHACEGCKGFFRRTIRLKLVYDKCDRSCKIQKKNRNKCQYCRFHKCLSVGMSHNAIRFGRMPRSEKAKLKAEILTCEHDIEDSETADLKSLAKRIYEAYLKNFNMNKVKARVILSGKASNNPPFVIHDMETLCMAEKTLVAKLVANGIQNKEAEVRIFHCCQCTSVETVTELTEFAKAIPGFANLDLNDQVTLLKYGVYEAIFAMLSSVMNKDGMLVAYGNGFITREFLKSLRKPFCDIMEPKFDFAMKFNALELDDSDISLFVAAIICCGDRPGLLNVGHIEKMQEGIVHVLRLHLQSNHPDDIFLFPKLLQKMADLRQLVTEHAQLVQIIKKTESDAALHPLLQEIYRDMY
Peroxisome proliferator-activated receptor gamma (Homo sapiens), sequence (P37231 whole entry, looked up): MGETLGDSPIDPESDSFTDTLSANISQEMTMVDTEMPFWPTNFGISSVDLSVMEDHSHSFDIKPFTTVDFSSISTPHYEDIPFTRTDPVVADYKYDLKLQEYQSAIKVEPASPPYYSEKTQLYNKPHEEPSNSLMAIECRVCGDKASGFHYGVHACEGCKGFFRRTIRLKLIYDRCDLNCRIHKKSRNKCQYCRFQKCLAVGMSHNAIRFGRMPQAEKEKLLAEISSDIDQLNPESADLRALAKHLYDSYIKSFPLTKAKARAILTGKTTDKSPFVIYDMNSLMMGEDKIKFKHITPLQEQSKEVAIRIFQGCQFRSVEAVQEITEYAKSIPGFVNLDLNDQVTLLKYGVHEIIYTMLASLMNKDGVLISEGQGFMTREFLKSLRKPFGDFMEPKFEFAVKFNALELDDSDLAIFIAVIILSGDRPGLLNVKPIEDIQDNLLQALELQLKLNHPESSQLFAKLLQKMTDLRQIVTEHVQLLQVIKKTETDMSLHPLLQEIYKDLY
Glucocorticoid receptor (Homo sapiens), sequence (P04150 whole entry, looked up): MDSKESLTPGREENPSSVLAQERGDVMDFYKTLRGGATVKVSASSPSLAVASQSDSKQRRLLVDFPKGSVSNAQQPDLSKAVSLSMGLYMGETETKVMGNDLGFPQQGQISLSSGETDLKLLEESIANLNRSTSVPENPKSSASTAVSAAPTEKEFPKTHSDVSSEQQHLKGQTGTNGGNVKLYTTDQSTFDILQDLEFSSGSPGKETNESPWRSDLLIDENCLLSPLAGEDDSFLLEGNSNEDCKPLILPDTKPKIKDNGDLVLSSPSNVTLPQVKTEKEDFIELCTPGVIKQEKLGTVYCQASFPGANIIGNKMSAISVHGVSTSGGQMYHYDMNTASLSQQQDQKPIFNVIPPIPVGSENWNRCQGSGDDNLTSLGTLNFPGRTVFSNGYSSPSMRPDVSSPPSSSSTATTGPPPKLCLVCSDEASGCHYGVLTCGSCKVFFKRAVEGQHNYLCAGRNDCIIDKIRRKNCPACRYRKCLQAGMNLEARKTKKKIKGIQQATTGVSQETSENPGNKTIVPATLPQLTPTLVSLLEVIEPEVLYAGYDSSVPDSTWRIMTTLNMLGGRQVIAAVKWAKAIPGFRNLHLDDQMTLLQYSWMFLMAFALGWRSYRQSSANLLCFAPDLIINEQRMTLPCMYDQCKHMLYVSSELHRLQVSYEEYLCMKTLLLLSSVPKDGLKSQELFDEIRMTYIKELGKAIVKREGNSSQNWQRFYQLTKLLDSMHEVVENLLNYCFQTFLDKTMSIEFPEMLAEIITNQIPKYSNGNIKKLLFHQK

Consider `Clc1nc(Cl)c(Cl)c(Cl)c1Cl`, for which the Potency entry in [1], in assay [4], in assay [7] and in [16] was “inactive” throughout. The max response is 31.1% in assay [2]; -3.68% in assay [6]; -0.304% in assay [8]; -25.7% (inactive) in assay [9]; -3.38% (inactive) in assay [13]; -5.53% (inactive) in [14]. Moreover, the max response in assay [15] was -14.3% (inactive); in assay [17], -3.08% (inactive). Moreover, the outcome in [3], in assay [5] and in assay [18] was inactive. Besides, the activation in [10] was -0.354% (inactive); in [11], -1.8% (inactive); in [12], -0.0238% (inactive).
Turning to `O=[N+]([O-])c1ccc(O)cc1C(F)(F)F`, the activation was -7.74% (inactive) in [19] and 14.2% (inactive) in assay [12]. Further, the max response was -4.35% in assay [2] and 6.72% in assay [8]. The Potency result in assay [4], in assay [7], in [20] and in assay [16] was “inactive” throughout. Moreover, the compound was classed as inactive in assay [5] and in assay [18]. The Potency was 7.94 µM (active) in assay [9] and 31.6 µM (active) in assay [10].
With `C=C(C)C(=O)OCCC[Si](Cl)(Cl)Cl`, the Potency entry in [1], in assay [4], in assay [20] and in [16] was “inactive” in each case. Also, the max response was 8.96% in assay [2]; -12.2% in assay [6]; -12.6% in [8]; 9.64% (inactive) in assay [9]; -17.2% (inactive) in assay [14]; -10.2% (inactive) in [15]. Besides, the max response in assay [17] is 1.99% (inactive). In addition, the call in [3] and in [18] was inactive. The activation is -1.03% (inactive) in assay [10], -0.259% (inactive) in assay [11] and -0.113% (inactive) in assay [12].
Take `O=c1oc(=O)c2cc3c(=O)oc(=O)c3cc12`: the max response in assay [2] was 11%; in assay [6], -7.31%; in assay [8] it was 2.24%; in assay [9], -12.6% (inactive); in assay [13], -1.48% (inactive); in [14], -10.8% (inactive). The results for the max response in [15] and in assay [17] were -11.4% (inactive) and -1.16% (inactive), respectively. Besides, the outcome in assay [3], in assay [5] and in assay [18] was inactive. Further, the Potency entry in [7], in assay [20] and in assay [16] was “inactive” throughout. For the same compound, the activation in assay [11] is -1.97% (inactive); in assay [12] it was 0.0535% (inactive).
Turning to `C[C@]12CC[C@@H]3c4ccc(O)cc4CC[C@H]3[C@@H]1CC[C@H]2O`, the activation was -4.59% (inactive) in [19], 23.4% (inactive) in [10] and 0.328% (inactive) in assay [12]. The compound was classed as inactive in assay [3] and in assay [5]. Also, the Potency result in assay [7], in assay [20] and in [16] was “inactive” throughout. Moreover, the max response in assay [13] was -0.0791% (inactive); in assay [14], -10.8% (inactive); in [15], -24% (inactive).
Regarding `Brc1ccc(Oc2ccc(Br)cc2)cc1`, the Potency entry in [1], in [7], in assay [20] and in assay [16] was “inactive” in each case. In addition, the max response in assay [2] is 0.317%; in [8], -2.23%; in assay [13], 4.27% (inactive); in assay [14], -9.27% (inactive); in assay [17], -1.1% (inactive). Moreover, the compound was classed as inactive in assay [5] and in assay [18]. The activation in assay [10] was 0.901% (inactive).
`CC[C@H]1O[C@]2(CC[C@@H]1C)C[C@@H]1C[C@@H](C/C=C(\C)C[C@@H](C)/C=C/C=C3CO[C@@H]4[C@H](O)C(C)=C[C@@H](C(=O)O1)[C@]34O)O2`: the Potency in assay [4] was 22.4 µM (active); in [16], 31.6 µM (active). Further, the activation in [12] was -11.9% (inactive).

For the origin of these results see PubChem BioAssay (NCATS).
